Measured values as given in PubChem BioAssay (NCI).
Compounds without any hit were thinned out: in the full panel of roughly 83,000, 20% have a hit.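 Values shown are percent growth following 48 h exposure of cells in 96-well plates to a single concentration of compound; below 10 was considered active.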 Activity calls are given as the source filed them.

Tests used:
Experiment in all cases: NCI-60 one-dose screen, 48 h (100 = growth as untreated, 0 = no growth, -100 = all killed)
Details in all cases: 10 µM unless noted
T-47D breast = tested on: T-47D breast
BT-549 breast = tested on: BT-549 breast
MDA-MB-435 melanoma = tested on: MDA-MB-435 melanoma
SW-620 colon = tested on: SW-620 colon
MCF7 breast = tested on: MCF7 breast
HCT-116 colon = tested on: HCT-116 colon
HCC-2998 colon = tested on: HCC-2998 colon
KM12 colon = tested on: KM12 colon

Measured: growth

C=C(C(N)=O)C(N)C(=O)O (configuration not stated)
inactive: T-47D breast 106% | BT-549 breast 108% | MDA-MB-435 melanoma 123% | SW-620 colon 109% | MCF7 breast 102% | HCT-116 colon 92.4% | HCC-2998 colon 108% | KM12 colon 95.9%

CCc1cnc2ccccc2c1/C=C/c1ccc(N(C)C)cc1
active: MDA-MB-435 melanoma 7.56%
inactive: T-47D breast 31.3% | BT-549 breast 49.8% | SW-620 colon 32.1% | HCT-116 colon 24.6% | HCC-2998 colon 68.4% | KM12 colon 25.5%

NC(=S)N/N=C/c1ncccc1O
inactive: T-47D breast 25.2% | BT-549 breast 35.4% | MDA-MB-435 melanoma 29.6% | SW-620 colon 35% | KM12 colon 25.9%
active: MCF7 breast 6.89% | HCT-116 colon 5.32%

CCOC(=O)C1(C)CCCC1N (configuration not stated)
inactive: T-47D breast 105% | BT-549 breast 116% | MDA-MB-435 melanoma 103% | SW-620 colon 106% | MCF7 breast 104% | HCT-116 colon 111% | HCC-2998 colon 115% | KM12 colon 98.5%

CCC(C)C(N)C(=O)NC(CC(N)=O)C(=O)NC(CC(C)C)C(=O)NC(CCCCN)C(=O)NC(C)C(=O)NC(CC(C)C)C(=O)NC(C)C(=O)NC(C)C(=O)NC(CC(C)C)C(=O)NC(C)C(=O)NC(CCCCN)C(=O)NC(CCCCN)C(=O)NC(C(=O)NC(CC(C)C)C(N)=O)C(C)CC (configuration not stated)
inactive: T-47D breast 93.9% | BT-549 breast 134% | MDA-MB-435 melanoma 77.7% | SW-620 colon 103% | MCF7 breast 97.4% | HCT-116 colon 82.5% | KM12 colon 90.2%

Cc1ccc(N2C(=O)C=CC2=O)cc1
active: SW-620 colon -11.5%
inactive: T-47D breast 112% | BT-549 breast 105% | MDA-MB-435 melanoma 117% | HCT-116 colon 101% | HCC-2998 colon 94.3% | KM12 colon 108%

Cn1ccc(=Nc2ccc(NC(=O)c3ccc(N=c4ccn(C)c5ccc([N+](=O)[O-])cc45)cc3)cc2)cc1
inactive: T-47D breast 54.9% | BT-549 breast 56.1% | MDA-MB-435 melanoma 83.4% | SW-620 colon 70.8% | MCF7 breast 55.6% | HCT-116 colon 32.6% | KM12 colon 57.8%

OCCOSCCO
inactive: T-47D breast 110% | BT-549 breast 110% | MDA-MB-435 melanoma 109% | SW-620 colon 105% | HCT-116 colon 102% | HCC-2998 colon 111% | KM12 colon 112%

O=C1C=C(Cl)C(=O)c2ccccc21
inactive: T-47D breast 14.9% | BT-549 breast 98.3% | MDA-MB-435 melanoma 112% | SW-620 colon 98% | HCC-2998 colon 125% | KM12 colon 99.4%

CCCOC(=O)c1nc(N(CC2CCCCC2)C(=O)NC)sc1/N=C/c1ccccc1
inactive: T-47D breast 15.2% | BT-549 breast 18.9%
active: MDA-MB-435 melanoma -46.9% | MCF7 breast 3.21% | HCT-116 colon -25.6% | HCC-2998 colon -78.7% | KM12 colon 7.21%

Cc1cc(Br)c2nsnc2c1[N+](=O)[O-]
active: KM12 colon 9.82%
inactive: T-47D breast 25.1% | BT-549 breast 45% | MDA-MB-435 melanoma 21.1% | SW-620 colon 33.6% | HCT-116 colon 26.3%

COc1ccc(/C=C2/C(=O)ON=C2C)cc1
inactive: T-47D breast 93% | BT-549 breast 107% | MDA-MB-435 melanoma 109% | SW-620 colon 103% | HCT-116 colon 112% | HCC-2998 colon 103% | KM12 colon 113%

CCCC[n+]1c(/C=C\c2c(OC)cc(OC)cc2OC)ccc2ccccc21
active: T-47D breast -3.69% | MDA-MB-435 melanoma -41.2% | SW-620 colon 5.08% | HCT-116 colon 2.83% | HCC-2998 colon 2.5% | KM12 colon -78.6%
inactive: BT-549 breast 15.5%

CCCCCCCCCCCCCCCCCC[S+](C)CC (configuration not stated)
inactive: T-47D breast 16.6% | BT-549 breast 45.1% | SW-620 colon 28.1% | MCF7 breast 36.3% | HCT-116 colon 27.8% | HCC-2998 colon 50.2%
active: KM12 colon -31.7%

Cc1onc(-c2ccccc2)c1C(=O)N/N=C/c1cc(Cl)cc(Cl)c1O
inactive: T-47D breast 42% | BT-549 breast 33.8% | MDA-MB-435 melanoma 45.2% | SW-620 colon 35.3% | HCT-116 colon 21% | HCC-2998 colon 17.1% | KM12 colon 30.6%

CN1CCC(c2ccccc2)(c2ccccc2)C(=O)C1
inactive: T-47D breast 13.7% | BT-549 breast 115% | MDA-MB-435 melanoma 98.9% | HCT-116 colon 64.8% | HCC-2998 colon 82.1% | KM12 colon 92.2%

O=[N+]([O-])c1ccc2c(c1)Cc1ccccc1-2
inactive: T-47D breast 94% | MDA-MB-435 melanoma 99.4% | SW-620 colon 95.8% | MCF7 breast 94.8% | HCT-116 colon 91.3% | HCC-2998 colon 98.3% | KM12 colon 98.3%

O=C1/C(=C\c2ccc([N+](=O)[O-])cc2)CS(=O)(=O)C/C1=C/c1ccc([N+](=O)[O-])cc1
active: T-47D breast -56% | BT-549 breast -82.2% | MDA-MB-435 melanoma -75% | SW-620 colon -71.6% | HCT-116 colon -100% | KM12 colon -89.4%

O=C(CCl)N(c1ccccc1)c1ccccc1
inactive: T-47D breast 110% | BT-549 breast 106% | MDA-MB-435 melanoma 98% | SW-620 colon 108% | HCT-116 colon 111% | HCC-2998 colon 119% | KM12 colon 106%

CCN(CC)CC(O)CNc1ccc(NCC2CO2)c2c1C(=O)c1ccccc1C2=O (configuration not stated)
active: T-47D breast -3.27% | BT-549 breast -56.9% | MDA-MB-435 melanoma -62.4% | SW-620 colon -28.7% | HCT-116 colon -11.2% | HCC-2998 colon -83.5% | KM12 colon -69.1%

O=C1C=CC(O)=CC1=P(c1ccccc1)(c1ccccc1)c1ccccc1
active: HCC-2998 colon -29.4%
inactive: T-47D breast 96.3% | MDA-MB-435 melanoma 103% | SW-620 colon 98.2% | MCF7 breast 91.7% | HCT-116 colon 88% | KM12 colon 99.7%

CCCCCCCCCCCCCCCc1ccc(C(=O)C[n+]2ccccc2)cc1
active: T-47D breast -25.1% | MDA-MB-435 melanoma -78.1% | SW-620 colon -79.1% | MCF7 breast -88.6% | HCT-116 colon -97.7% | HCC-2998 colon -83.4% | KM12 colon -97.7%

O=Nc1ccc2ccccc2c1O
active: MDA-MB-435 melanoma -73.9% | HCT-116 colon 6.58%
inactive: T-47D breast 51.5% | BT-549 breast 100% | SW-620 colon 61.8% | HCC-2998 colon 103% | KM12 colon 79.3%

COc1cccc2c1C(=O)c1c(O)c3c(c(O)c1C2=O)C[C@@](O)(C(=O)CO)C[C@@H]3OC1CC(OC(C)=O)C(OC(C)=O)C(C)O1 (some centres not stated)
active: T-47D breast -27.3% | BT-549 breast -39.7% | MDA-MB-435 melanoma 7.04% | SW-620 colon 3.7% | HCT-116 colon -80% | HCC-2998 colon -72% | KM12 colon -39%

Cc1cc(C)c([I+]c2c(C)cc(C)cc2C)c(C)c1
active: T-47D breast 0.613% | BT-549 breast -86.4% | MDA-MB-435 melanoma -81.2% | SW-620 colon -40.1% | HCT-116 colon -87.1% | HCC-2998 colon -85.5% | KM12 colon -75.9%

CN(C)c1ccc(/C=C/c2sc3ccc4ccccc4c3[n+]2C)cc1
active: T-47D breast -10.9% | MDA-MB-435 melanoma -34.8% | SW-620 colon -63.9% | MCF7 breast -9.73% | HCT-116 colon -71.8% | HCC-2998 colon -91.5% | KM12 colon -63%

CC(C)N=C(N)/N=C(\N)Nc1ccc2ccc3ccccc3c2c1
active: T-47D breast -67.8% | BT-549 breast -55.3% | MDA-MB-435 melanoma -93.7% | MCF7 breast -90.5% | HCT-116 colon 3.26% | HCC-2998 colon -90.9% | KM12 colon -82.2%
